Data from PubChem BioAssay AID652105 (National Center for Advancing Translational Sciences (NCATS), 2013).
The campaign covered roughly 330,000 compounds. About 4,100 (1.2%) were called active. Not shown: some 2% with an inconclusive outcome. Rule for the calls: active = max response of -50% or lower; inconclusive = between -30% and -50%; inactive = -30% or higher. What follows is part of a selection rich in actives, with near analogues and random picks from the rest.

target: Phosphatidylinositol 5-phosphate 4-kinase type-2 alpha (Homo sapiens) (UniProt P48426); experiment: qHTS for Inhibitors of phosphatidylinositol 5-phosphate 4-kinase (PI5P4K); details: PI5P4Kalpha enzyme, ADP-Glo luminescence, 60 min; hits give low values; note: value at the top dose of about 77 µM
Procedure, shortened: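 Controls without substrate or without enzyme flank wells where PI5P4Kalpha converts substrate using 5 microM ATP (final). Incubation lasts 60 minutes at room temperature; ADP formed is read by ADP-Glo luminescence.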
% is set by controls: 0 for no effect and ±100 for the full control effect.

Phosphatidylinositol 5-phosphate 4-kinase type-2 alpha (Homo sapiens), sequence (P48426 whole entry, looked up): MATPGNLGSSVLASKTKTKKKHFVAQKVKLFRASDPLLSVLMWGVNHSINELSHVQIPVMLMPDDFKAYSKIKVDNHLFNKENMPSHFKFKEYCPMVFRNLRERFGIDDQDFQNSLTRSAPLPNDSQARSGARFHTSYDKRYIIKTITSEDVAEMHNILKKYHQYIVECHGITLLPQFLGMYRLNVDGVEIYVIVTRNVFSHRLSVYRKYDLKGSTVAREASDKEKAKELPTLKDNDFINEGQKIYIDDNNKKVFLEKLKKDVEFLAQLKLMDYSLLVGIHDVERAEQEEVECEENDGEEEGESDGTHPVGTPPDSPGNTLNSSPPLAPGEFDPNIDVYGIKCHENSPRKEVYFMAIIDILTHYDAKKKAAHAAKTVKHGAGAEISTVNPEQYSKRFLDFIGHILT

Max response, active:
O=c1[nH]c(=O)n(Cc2ccco2)c2c1C(C(F)(F)F)(C(F)(F)F)N=C(c1ccco1)N2 -76.9%
CC[C@@H]1Cc2cc(O)ccc2C2=C1c1ccc(O)cc1C[C@H]2CC -54.7%
CCOc1ccc(NC(=O)c2ccc(NC(=O)COC(=O)c3ccc(NC(=O)CC#N)cc3)cc2)cc1 -67.8%
C1=C(N2CCOCC2)/C(=C/c2nc3ccccc3[nH]2)CC1 -77.5%
COc1ccc(CCCc2nnc(SCc3nc4ccccc4c(=O)[nH]3)n2C)cc1 -92.1%
C=C1c2c(Cl)ccc(O)c2C(O)=C2C(=O)[C@]3(O)C(O)=C(C(N)=O)C(=O)[C@@H](N(C)C)[C@@H]3[C@@H](O)C12 (stereo partly specified) -76.5%
C#CCOCCOCCOCCNc1nc(N2CCN(C(=O)CCCCCCCCCCNC(=O)[C@H]([C@@H](C)CC)n3cc(CCCCN=C(N)N)nn3)CC2)nc(N2CCN(C(=O)CCCCCCCCCCNC(=O)[C@H](CO)n3cc(CCCSC)nn3)CC2)n1 -95.3%
COc1cc(=O)[nH]c(=O)n1C(=O)Cc1ccccc1 -54.9%
O=C(N/N=C/c1ccco1)c1ccc(C(=O)N/N=C/c2ccco2)o1 -70.9%
Cc1cc(O)c(C(=O)/C=C/c2c(F)c(F)c(F)c(F)c2F)c(=O)o1 -77.8%
COc1cc(/C=C2/C(=O)NN(c3cccc(Cl)c3)C2=O)cc(Br)c1O -54.1%

Max response, inactive:
Cc1ccc([C@H]2N[C@]3(CCCN(CC4CCCCC4)C3=O)[C@H]3C(=O)N(Cc4ccccc4)C(=O)[C@@H]23)cc1 -7.84%
CCCCCCCCN1C(=O)[C@H](CC(=O)NCC23CC4CC(CC(C4)C2)C3)C[C@@]2(C(=O)OC)CCCCC=C12 8.08%
CCOC(=O)C1C(C)C(C(C)(C)C)N(S(=O)(=O)c2ccc(C)cc2)C1c1ccccc1 (stereo unspecified) 6.25%
Cc1ccc(-c2c(N)nc3ncccn23)cc1 0.002%
COc1cc(/C=N/NC(=O)c2cc(C)n(-c3ccc(F)cc3)c2C)cc(OC)c1O -10.7%
CN(C(=O)COC(=O)Cc1ccccc1[N+](=O)[O-])C1CCS(=O)(=O)C1 (stereo unspecified) 1.78%
CCc1cccc(CC)c1N1C(=O)CC(Sc2ccccc2N)C1=O (stereo unspecified) 0.428%
Cc1ccnc(N2CCCC(C(=O)NC3CC3)C2)n1 (stereo unspecified) -0.042%
O=C(/C=C/c1c(Cl)cccc1Cl)NCc1ccccc1 3.82%
CCc1nc2c(OCCOc3ccc(F)cc3)cccn2c1N(C)C(=O)c1ccccc1F -7.43%
N#C/C(=C(/O)COC(=O)COc1ccc(Cl)cc1)c1nc2ccccc2[nH]1 -17%
CC(C)(C)C1CCC(=O)N2CCC[C@]2(c2ccccc2)C1 (stereo partly specified) -0.325%
CCCCC[C@@H]1C=C(C(=O)OCC)[C@H](c2ccccc2)N1S(=O)(=O)c1ccc(C)cc1 8.7%
COc1ccc(NC(=O)CSc2nc3ccccc3c(=O)n2C)cc1 0.885%
O=C(Nc1ccc(N2CCOCC2)cc1)c1cccc2c(-c3ccc(F)c(F)c3)coc12 5.02%
O=C(CSc1nc2ccccc2c(=O)[nH]1)Nc1nc(-c2ccc(Br)cc2)cs1 2.06%
Cc1ccc(/C=N/NC(=S)Nc2cccc(S(=O)(=O)N(C)C)c2)o1 -3.83%
CC1(C(=O)NS(=O)(=O)c2cccc(F)c2)CCN1C(=O)Cc1ccc(Cl)cc1Cl (stereo unspecified) -3.09%
COc1ccc(-c2ccc3[nH]c4c(c3c2)CCN2C[C@H]3[C@H](C)ON(C)[C@H]3C[C@@H]42)cc1 0.74%
Nc1nc(CSc2nnnn2-c2ccccc2)nc(Nc2ccccc2)n1 2.21%
CCCCCc1c(Cc2ccccc2)ncn1CCc1ccccc1OC -4.89%
CC1Cc2[nH][nH]c(=O)c2C(C2CC2)O1 (stereo unspecified) 6.96%
Cc1ccc(C(=O)N2CCCc3ccccc32)c(Cl)c1 0.412%
C#CCN(C[C@@H]1[C@@H](OC(=O)NC2CC2)[C@@H](OC(=O)NC2CC2)Cn2c(=O)ccc(=O)n21)S(=O)(=O)c1ccc(C)cc1 -1.14%
Cc1ccc(N=Cc2c(O)cc(C)oc2=O)c(C)c1 -7.86%
CC(C)C1C(=O)N(Cc2cn(CCC3OCCO3)nn2)CCS(=O)(=O)N1Cc1ccc(-c2ccccc2C(F)(F)F)cc1 (stereo unspecified) 22.5%
COCCNC(=O)C1CCCN(Cc2ccccc2Cl)CC1 (stereo unspecified) 0.686%
O=C(CSc1nnc(SCc2ccc(Cl)cc2)s1)N/N=C/c1ccccc1Cl -9.79%
Cc1ccccc1Nc1nnc(SCC(=O)c2cc3ccccc3o2)s1 -19.3%
CCOc1ccc2[nH]c(C(=O)N/N=C/c3cccc(OC)c3OC)cc2c1 8.06%
CCOC(=O)N1CCN(C(=O)C[C@@H]2C[C@@]3(C(=O)OC)CC(C)(C)CC=C3N(Cc3ccco3)C2=O)CC1 -4.8%
O=[N+]([O-])c1cccc(/C([O-])=C(/C(=S)Nc2ccccc2F)[n+]2ccccc2)c1 -1.12%
CCN(CCN(C)C)C(=O)c1ccc2nc(C)c(N(C)C(=O)CCc3ccccc3)n2c1 10.1%
Clc1ccccc1Nc1nc(NCc2cccs2)nc2ccsc12 -4.54%
CCCCCNC(=O)C1C(=O)Nc2ccccc2C(=O)N1C(C)(C)C (stereo unspecified) -7.39%
